Source: PubChem BioAssay AID743279 (National Center for Advancing Translational Sciences (NCATS), 2014)
The whole screen tested about 360,000 compounds, of which about 17,000 (4.7%) were called active. Roughly 5% stayed inconclusive and do not appear here. No stated cut-off is given here; in the data, active means activity change below about -50%; inconclusive means mostly about -30% to -49%; inactive means weaker than that. What follows is part of a selection rich in actives, with near analogues and random picks from the rest.

Test: qHTS for Inhibitors of Inflammasome Signaling: IL-1-beta AlphaLISA Primary Screen
Conditions: THP-1 LPS/ATP IL-1B secretion, 16 h; at 57.5 µM, stronger effect = lower value
Outline: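 THP-1 cells pretreated 1 hr with compounds (up to 57.5 uM final), then stimulated with LPS (250 ng/mL final) plus ATP (1.25 mM final); secreted IL-1B measured by AlphaLISA after 16 hr, decreased signal indicating inhibition.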
On the % scale 0 is the no-effect control and ±100 the full control effect.

Activity change, inactive:
COC(=O)c1ccc2nc(-c3cccc(Br)c3)c(Cc3ccccc3C(F)(F)F)n2c1 0%
Cc1ccsc1C(=O)OCC(=O)c1cc(C)n(CC2CCCO2)c1C (stereo not drawn) 33.5%
O=C(C[C@H]1CC[C@@H](NC(=O)c2ccncc2)[C@@H](CO)O1)NCC1CC1 0.19%
CCc1nc2c(OCc3ccc(F)c(F)c3)cccn2c1N(C)C(=O)c1ccco1 10.9%
O=C(NNC1=C(C(=O)C(F)(F)F)CCC1)c1ccncc1 28.1%
Cc1ccc(-c2cnc(C(O)c3cccc(C)c3C)[nH]2)cc1 (stereo not drawn) -19.2%
CNC(=S)N1CCN(c2ccccn2)CC1 -3.93%
Cc1ccc(OCCNC(=O)c2cccc(S(=O)(=O)N3CCN(Cc4ccccc4)CC3)c2)cc1 -14.6%
CCN(CC)CCn1c2c(c(SCC(=O)Nc3ccc(C(C)C)cc3)nc1=O)CCC2 7.71%
COc1ccc(CCNC(=S)N2CCN(S(=O)(=O)c3ccc(Cl)cc3)CC2)cc1 0%
OCC1(CCOc2ccccc2)CCN(Cc2cn[nH]c2-c2ccccc2)CC1 -2.13%
CC1(C(=O)O)CCN1C(=O)/C=C/c1ccccc1 (stereo not drawn) 23.5%
CCCCn1nnnc1C1(C)CCC(=O)N1Cc1ccc(OC)c(OC)c1 (stereo not drawn) 0%
CN(CC(=O)NC1CCCCC1)S(=O)(=O)c1ccc(Br)s1 2.52%
S=C(Nc1ccc(Cl)cc1Cl)N1CCCC1 -2.45%
COc1cccc(C(=O)NNC(=O)/C=C/c2ccccc2)c1 12.5%
O=C1CCN(CCc2ccccc2)CCN1CCOc1ccccc1 23.9%
O=C1C2C3C=CC(C4CC34)C2C(=O)N1/N=C/c1ccc(-c2ccccc2[N+](=O)[O-])o1 (stereo not drawn) 5.29%
CCCCNC(=O)c1nc(C2CCN(S(=O)(=O)c3ccc(F)c(F)c3)CC2)oc1-c1cccc(C(F)(F)F)c1 11.8%
Cc1cc2oc(=O)cc(CN3CCN(Cc4ccccc4)CC3)c2cc1C 1.1%
CCN(CCN(C)C)C(=O)c1ccc2nc(C)c(N(C)C(=O)CCc3ccccc3)n2c1 10.6%
COC(=O)C1=CN(Cc2ccc(OC)c(OC)c2)C=C(C(=O)OC)C1c1cccs1 17.5%
O=C1C[C@@H]2c3c(cccc3CN1Cc1ccccc1)C[C@@H](O)[C@H]2O 16.3%
NC1=C([N+](=O)[O-])C(c2ccccc2)C2=C(CCCC2=O)O1 (stereo not drawn) 23.3%
COc1cc(/C=C/C(=O)OCC(=O)c2ccccc2)cc(OC)c1OC 18.6%
Cc1ccc(S(=O)(=O)N(C)C)cc1NC(=O)CN1c2cccc3cccc(c23)S1(=O)=O 12.6%
CC1(C(=O)NS(=O)(=O)C2CC2)CCCN(C(=O)CSc2ccccc2)C1 (stereo not drawn) 10.6%
Cc1cccc(C(=O)Nc2ccc(CC(=O)O)cc2)c1 0%
CC(C)Oc1ccc(Oc2ccc(C(F)(F)F)cn2)cc1 -23.6%
COc1ccc(-n2ncc3c2CC(C)(C)CC3NC(=O)CCc2c(C)noc2C)cc1 (stereo not drawn)
COc1ccc(CC2(CO)CCN(Cc3cnn(C)c3)CC2)cc1 12.5%
Cc1nc2ccccc2nc1CC(O)(c1ccccc1)c1ccccc1 3.22%
COc1ccc(-c2cc(C(=O)N/N=C/c3cccnc3)c3ccccc3n2)c(OC)c1 -5.72%
S=c1[nH]nc(/C=C/c2ccccc2)o1 -8.62%
Cc1cc(C)n(CC(=O)Nc2ccc([N+](=O)[O-])cc2)n1 15.4%
Cc1cccc(C)c1-n1nnnc1C1(C)CCC(=O)N1CCOc1ccccc1 (stereo not drawn) 33.1%
N#CCSc1nc2c(c(=O)n1Cc1ccccc1)C1(CCCC1)Cc1ccccc1-2 4.25%
COC(=O)[C@@]1(Cc2ccc(F)cc2)[C@H]2c3cc(C(=O)N4CCCC4)n(C[C@H](O)CO)c3C[C@H]2CN1C(=O)c1ccccc1 -0.432%
COc1ccc(-c2nc3ccccc3c(=O)n2CCc2ccc(O)cc2)cc1 -13%
Cc1ccccc1CSc1nnc(-c2ccccn2)n1N -29.8%
O=C(Nc1c(Br)cc2c(c1Br)Cc1cc([N+](=O)[O-])ccc1-2)C(Cl)Cl 39%
COc1ccc(-c2coc3c(C(=O)NC(C)C)cccc23)c(C)c1 -10.6%
Cc1ccc(-n2nc(C)c(/C=N/NC(=O)c3cccs3)c2Cl)cc1 -8.79%
Cc1cc(Br)cn2c(Cc3ccccc3C(F)(F)F)c(-c3ccc(Cl)cc3)nc12 25.9%

Activity change, active:
COc1cccc2c1C(=O)c1c(O)c3c(c(O)c1C2=O)CC(O)(C(C)=NNC(=O)c1ccc(Cl)c(Cl)c1)CC3OC1CC(N)C(O)C(C)O1 (stereo not drawn) -101%
O=C(/C=C/Sc1ncn[nH]1)c1ccc(Cl)cc1 -118%
Cc1ccc(OCc2nc(C#N)c(N3CCCC3)o2)cc1 -58.3%
Cc1ccc(S(=O)(=O)N2CCN(C(=O)CSc3cc(C)ccc3C)CC2)c(C)c1 -51.4%
O=C(c1ccc(Cl)cc1)c1ccc(OCC(O)CN2CCCCC2)cc1 (stereo not drawn) -52.5%
COc1ccc(N2CCC(CNC(=S)Nc3c(C)cccc3C)C2)cc1 (stereo not drawn) -82.6%
O=C(OC12CC3CC(CC(C3)C1)C2)c1ccc(NCc2cc(O)ccc2O)cc1 -102%
c1ccc2cc3c(NCCN4CCOCC4)ccnc3cc2c1 -83.2%
CCCCc1c(-c2ccc(Cl)cc2)ncn1CCc1ccccc1OC -109%
Cc1cc(C)c(NC(=O)C[N+](C)(C)CC(O)COc2cccc3ccccc23)c(C)c1 (stereo not drawn) -86%
COC(=O)COc1ccc(S(=O)(=O)N2CCOCC2)cc1 -50.5%
S=C(NCC1CCCO1)N1CCN(c2ccc(Cl)c(Cl)c2)CC1 (stereo not drawn) -64.9%
CCc1c(C)sc(NC(=O)c2cccs2)c1C(N)=O -92.1%
COc1ccc(C(=O)/C=C/c2ccc(OC3CSC3)cc2)cc1 -99.6%
